# Screening results (PubChem BioAssay)
# Most compounds without a hit are left out; they make up all but 17% or so of the library.
# HepG2 viability: HepG2 cytotoxicity, counter-screen for TGF-b inhibitors. 0.76% of 410,000 active. Potency, µM (highest dose often 46.1 µM), for the others: at the highest dose activity change, negative = cytotoxicity, hits mostly cytotoxic. HepG2 CAGA-GFP viability, ATP luminescence, 18 h
#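 HepG2 CAGA-GFP cells (1000/well, DMEM with 1% FBS) received compound, then TGF-beta at 500 pg/mL final, and were incubated 18 hours at 37 degrees C. Viability was read by CellTiter-Glo luminescence. Media-only wells were set as complete cell-killing and DMSO as no toxicity.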
# ATXN2 expr inh: reduces ATXN2 reporter expression in HEK-293 cells; 0.72% of 360,000 active; Potency, µM (series often up to 57 µM), without a hit: at the top dose activity change, negative = inhibition, usual class: inhibitors; HEK-293 ATXN2-luciferase reporter, luminescence, 24 h; note: % is set by controls: 0 for no effect and ±100 for the full control effect; nearly all actives have a fitted effect of over 55% in size
#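 qHTS (up to 57 uM final) was run with 24 h compound exposure of reporter cells at 37 °C. Each well was multiplexed: SteadyGlo luminescence measured ATXN2-luciferase expression after a fluorogenic Gly-Phe-AFC viability readout (25 uM final).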
# TDP1 cell CPT: DT40-hTDP1 cell growth loss with CPT. chicken DT40 Tdp1-/-;hTDP1 cells + 20 nM CPT, ATP luminescence, 48 h. Potency, µM (highest dose often 46.2 µM), for inactives: at the highest dose activity change, negative = growth inhibition, actives largely listed as inhibitors. 12% of 420,000 active; note: % is set by controls: 0 for no effect and ±100 for the full control effect; nearly all actives have a fitted effect of over 55% in size
#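 Cell growth measured by CellTiter-Glo luminescence after a minimum 48 h, 37 C compound exposure with 20 nM CPT in Tdp1-knockout DT40 cells stably expressing hTDP1, seeded 400/well; qHTS titration format.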
# TGFb SMAD3 inh: blocks TGF-b signaling; 1.2% of 410,000 active; HepG2 CAGA-GFP TGF-b/SMAD3 reporter, GFP fluorescence, 18 h; TGF-beta stimulated, 500 pg/mL final; Potency, µM (doses to about 46.1 µM), without a hit: at the top dose activity, negative = inhibition, usual class: inhibitors; note: % is set by controls: 0 for no effect and ±100 for the full control effect; nearly all actives have a fitted effect of over 65% in size
#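 Smad-responsive CAGA-GFP expression was quantified in HEPG2 cells exposed to compounds and 500 pg/mL final TGF-beta for 18 h at 37 degrees C; unstimulated wells defined full inhibition.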
# DT40 TDP1 no CPT: qHTS for Inhibitors of human tyrosyl-DNA phosphodiesterase 1 (TDP1): qHTS in cells in absence of CPT | DT40 Tdp1-/- hTDP1 cells, no CPT, ATP luminescence, 48 h | Potency, µM (top dose mostly 46.2 µM), inactives show at the top dose activity change, negative = growth inhibition, most hits filed as inhibitors | 15% of 420,000 active | AID 686978, 2013; note: % is set by controls: 0 for no effect and ±100 for the full control effect; nearly all actives have a fitted effect of over 55% in size
#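 A cellular qHTS used chicken DT40 cells lacking endogenous Tdp1 but carrying stably transfected human TDP1. Compounds were applied without camptothecin, and cell growth kinetics were judged by ATP-dependent luminescence after ≥48 hr.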
# ATXN viability: viability counter-screen for ATXN expression inhibitors. S2 cells (HEK-293 line with an ATXN2-luciferase reporter) viability, CellTiter-Fluor protease fluorescence, 24 h. Potency, µM (highest dose often 56.7 µM), most hits filed as cytotoxic. 0.49% of 400,000 active; note: nearly all actives have a fitted effect of over 40% in size
# * marks the source's active call; other numbers are inactive results; i = inactive; ? = inconclusive; / = no result given; ! = not active in a repeat. Calls come from the whole dose curve; as a rule, active = well fitted curve in the direction sought with a large enough effect; inconclusive = small, poorly fitted or top-dose-only effect, or another doubt; inactive = no such curve, though single readings can be large; an effect the other way counts as inactive or inconclusive. Potency is the fitted concentration of half-maximal effect.
SMILES,HepG2 viability,ATXN2 expr inh,TDP1 cell CPT,TGFb SMAD3 inh,DT40 TDP1 no CPT,ATXN viability
Cc1ccc(CSC2=Nc3ccccc3C3=NC(CCC(=O)NCc4cccs4)C(=O)N23)cc1 (stereo unspecified),-11%,/,-29%,0%,?,/
CC(=O)c1ccc(NC(=O)Cn2cc(S(=O)(=O)Cc3ccccc3Cl)c3ccccc32)cc1,-16%,/,-23%,0%,-10%,/
CCOC(=O)c1c(S(=O)(=O)N(C)Cc2ccco2)c(C)n(C)c1C,-1%,3%,-19%,17%,-3%,i
Cc1oc(C(C)(C)C)cc1C(=O)NCc1ccc2c(c1)OCO2,5%,-14%,-8%,-29%,?,i
ClC(CCN1CCN(Cc2ccccc2)CC1)c1ccccc1 (stereo unspecified),1%,5%,?,21%,?,i
Cc1cc(NC(=O)CSc2ncccc2C(=O)O)no1,1%,-4%,1%,7%,?,i
Cc1ccc(CNS(=O)(=O)c2ccc(-c3cnc(C4CC4)o3)cc2)cc1,-6%,-26%,?,?,?,i
COc1ccc(-c2[nH]ncc2CNCCCSC)cc1F,1%,/,-15%,16%,-5%,i
CCOc1cc(OCC)c(C(C)=O)cc1OCC,1%,-1%,?,-9%,-6%,i
Cc1sc2nc(C3CC3)nc(N3CCN(S(=O)(=O)c4ccc(F)cc4)CC3)c2c1C,8%,-11%,?,-21%,11µM*,i
CC(C)OC(=O)NCCOC(=O)Nc1ccc(Cl)cc1,-9%,/,21µM*,5%,15µM*,i
Cc1nc2cc(C(F)(F)F)ccc2n1CCNc1nc(-c2ccc([N+](=O)[O-])c(Cl)c2)cs1,-34%,?,?,16µM*,21µM*,?
CN1OC[C@@H]2CN(S(=O)(=O)c3cc(Cl)cc(Cl)c3)[C@H](c3ccc(-c4ccc(C#N)cc4)cc3)C[C@@H]21,1%,0%,?,5%,21µM*,i
Cn1c(-c2ccccc2[N+](=O)[O-])[n+](C)c2ccccc21,-16%,/,13µM*,-6%,5.8µM*,i
COc1ccc(S(=O)(=O)N2CCCCC2)cc1NC(=O)C1COc2ccccc2O1 (stereo unspecified),-23%,-1%,23µM*,0%,23µM*,i
C/C(Cc1ccccc1)=N\NC(=O)c1ccccn1,-83%,24%,19%,-4%,-4%,i
Cc1cc2c(c(=O)o1)C(c1cccs1)C(C#N)=C(N)O2 (stereo unspecified),9%,4%,23µM*,4%,18µM*,?
Cc1ccc(OCCn2cc(C(=O)c3cccs3)c3ccccc32)cc1,-13%,7%,18µM*,?,13µM*,i
COC(=O)c1cn(-c2ccccc2)nc1-c1ccc(OC)cc1,-30%,/,-2%,-2%,?,i
Cc1cccc(NC(=O)C(C)Sc2nc3nc(C)cc(C)n3n2)c1 (stereo unspecified),6%,-2%,-19%,-8%,-26%,?
Cc1cc(C)nc(NNS(=O)(=O)c2ccc(F)c(Cl)c2)n1,-116%,?,23µM*,?,?,i
COc1ccc(OCCCC(=O)OC(C)C(=O)Nc2ccc(C)cc2)cc1 (stereo unspecified),9%,1%,6%,7%,-19%,i
Cn1nc(C(C)(C)C)cc1C(=O)NCc1ccc2c(c1)OCO2,-6%,?,4.6µM*,-17%,1.8µM*,i
CCOC(=O)c1ccc(Nc2nc(C(=O)OCC)nc3ccccc23)cc1,-25%,2%,5.8µM*,0%,2.6µM*,i
CC(NS(=O)(=O)c1ccccc1)C(c1cccs1)N1CCOCC1 (stereo unspecified),-1%,5%,-3%,9%,4%,i
SMILES,HepG2 viability,ATXN2 expr inh,TDP1 cell CPT,TGFb SMAD3 inh,DT40 TDP1 no CPT,ATXN viability
O=C(CSc1nc2ccncc2[nH]1)Nc1ccccc1C(F)(F)F,11%,-8%,?,0%,15µM*,i
O=C1C[C@@H]2c3c(cccc3CN1Cc1ccc(Br)cc1)C[C@@H](O)[C@H]2O,-5%,8%,-2%,1%,-22%,i
CCC1CC=CC2C1C(=O)N(Cc1ccccc1)C2c1cccc([N+](=O)[O-])c1 (stereo unspecified),-78%,/,/,10µM*,/,/
O=C(NC1CC2CCCC(C1)N2Cc1ccc(F)cc1)c1ccc(F)cc1 (stereo unspecified),-13%,/,-23%,8%,?,i
Cc1cc(C(=O)N2CCCC(C(=O)c3ccc(Oc4ccccc4)cc3)C2)n[nH]1 (stereo unspecified),-16%,-25%,21µM*,?,13µM*,?
O=C(NCc1cccnc1)c1ccc(COc2ccccc2Br)cc1,-13%,?,7%,-19%,?,?
O=C(Cc1ccc(F)cc1)NC1CC(=O)N(c2ccccc2)C1 (stereo unspecified),-6%,/,6%,-4%,9%,/
O=C(CSc1nc2cc(Cl)ccc2s1)c1ccco1,7%,80%,-6%,-13%,?,i
Cc1ccc(NS(=O)(=O)c2ccc3c(c2)CCCN3C(=O)C2CCC2)cc1Cl,-23%,-37%,?,?,23µM*,i
Cc1nn(Cc2ccccc2)c(Cl)c1C(=O)OCC(=O)NC(=O)NC12CC3CC(CC(C3)C1)C2,-6%,-17%,?,5%,?,i
NNCCc1ccccc1,-3%,34%,?,5%,13µM*!,i
